Whole data set: some 33,000 sequences, median “E-score (-0.5 to 0.5)” near -0.012, cut for the highest 2% near 0.27. What follows is part of a selection rich in the highest values, with near analogues and random picks from the rest.
The sequences below were run against T1, Vhr1 (UniProt P40522) (assay: PBM E-score (8-mer binding enrichment) (E-score (-0.5 to 0.5)); higher = stronger / more preferred TF binding). Conditions: protein concentration: 200 nM; construct: GST-full length.
T1 sequence: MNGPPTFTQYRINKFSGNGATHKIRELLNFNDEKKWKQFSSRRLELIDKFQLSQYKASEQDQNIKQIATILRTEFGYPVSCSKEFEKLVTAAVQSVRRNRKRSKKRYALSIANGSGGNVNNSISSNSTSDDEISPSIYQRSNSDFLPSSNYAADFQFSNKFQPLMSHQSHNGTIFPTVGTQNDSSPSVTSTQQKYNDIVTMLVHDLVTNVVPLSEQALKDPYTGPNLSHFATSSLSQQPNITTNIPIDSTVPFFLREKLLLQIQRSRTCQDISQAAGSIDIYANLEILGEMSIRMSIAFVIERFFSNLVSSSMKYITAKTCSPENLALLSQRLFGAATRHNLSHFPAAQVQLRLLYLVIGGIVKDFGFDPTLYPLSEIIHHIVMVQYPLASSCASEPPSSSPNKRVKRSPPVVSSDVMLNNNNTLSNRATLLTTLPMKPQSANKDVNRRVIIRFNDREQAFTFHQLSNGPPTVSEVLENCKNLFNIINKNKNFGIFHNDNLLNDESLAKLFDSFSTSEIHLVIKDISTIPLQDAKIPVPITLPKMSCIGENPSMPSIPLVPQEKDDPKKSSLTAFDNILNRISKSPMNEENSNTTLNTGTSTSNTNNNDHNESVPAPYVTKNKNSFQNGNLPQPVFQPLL
Description: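 Universal 'all 10-mer' protein binding microarrays (Agilent AMADID 015681) probed with GST-tagged S. cerevisiae TFs (full-length or DBD) made by in vitro transcription/translation (PURExpress), about 100-200 nM. Bound TF was detected with fluorescent anti-GST. Each ungapped 8-mer (which stands for itself and its reverse complement) is scored by the PBM enrichment score (E-score), a modified Wilcoxon-Mann-Whitney statistic from -0.5 to +0.5, computed with the Universal PBM Analysis Suite. Scale: above 0.35 generally sequence-specific binding.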

Sequence	PBM E-score
ACCCCAAG	-0.0964
AGATGACT	0.435
CCATCATC	0.138
ACTCCCTA	0.063
CACACTCG	0.224
ACGTTGAC	0.0527
ACTACTCA	0.238
AATTGACT	0.149
GAGTACTC	0.345
ATAGGGGC	-0.0513
CTAGTCGC	0.0967
ATATTATC	0.0882
ATGGATCC	0.144
AGGTTCAA	0.0239
GCTCATCC	0.0555
AGTACACG	0.0779
GGATCCGA	-0.0296
AGTCGCCA	0.233
ACCTTACT	-0.129
CAACCTCC	0.0131
CTGATTCA	0.341
GAGTGCCC	-0.0963
GAGTGCGC	-0.0251
CGCACACA	0.134
GACCCGCA	0.109

Sequence	PBM E-score
CAAATCAG	-0.0128
AGGGTGGA	0.0785
ACGAATCT	-0.0246
CCAATGAC	0.285
CTTCGACA	-0.0949
GGGCCAAC	-0.157
CTGGTATC	0.0298
CTTTAGAA	-0.238
AGAAGATG	-0.183
ATGATGAG	0.196
AGAACACT	0.108
ACCGGACG	0.283
ATGATTTA	0.295
GACTACAC	0.315
AAGACTCC	0.158
AATACCTC	0.0406
CACGTGAC	0.108
CTACTGAA	0.132
AGTGTCGC	0.138
TAGTCGCA	0.309
TGAGTCAA	0.419
CCAGTCCG	-0.0813
ACGACTTC	0.0846
AGTCAGAA	0.18
AATGCTGA	0.027

Sequence	PBM E-score
CCATCATA	0.0955
CAAGAGTA	0.167
AAATAGTG	-0.149
ACGACTGA	0.123
CCTTGAGA	-0.0758
CTGATGGC	0.0804
TAAGTACA	-0.0281
GGATATGA	0.289
AGGACTCA	0.376
TACTGCAA	-0.0559
ATGCATAG	0.013
AGAACCAA	-0.0911
AAGAAAGC	-0.174
AGATATAT	0.131
CATGGTTA	0.215
CCATGAGA	0.191
AGGGAGTG	0.042
CGTCCCAC	0.0371
AGTCAGAG	0.386
AAATGGAC	-0.0108
ACCGCGGC	0.0296
AATGATCA	0.0798
ACCATGTC	0.144
GGGGCCCA	-0.0152
AGAGTCCG	-0.0962

Sequence	PBM E-score
ACCATGAC	0.307
GCAATCAC	0.159
GACCCTAA	-0.109
TCGACCCA	0.166
CCGTGTTC	0.271
ATAGCAAG	0.161
AGTCACAC	0.415
GCGTGTAA	-0.0131
ATAGCTCA	0.0225
CGTCCTAA	0.0547
ATCGACGG	0.0804
CTTATCGC	-0.0118
ATATATAG	0.132
AAGTCATA	0.316
ACTCATTC	0.367
CTGATTTA	0.00054
GAGGGTGA	0.153
ATTGAGTA	0.308
AGATCTTA	-0.0915
AATCACTG	0.374
CGCGTACG	0.0931
AACCAATT	0.0547
CCACCTCG	-0.085
CCGTCATC	-0.0774
ACAAGAGT	0.108

Sequence	PBM E-score
CGTCATAC	0.189
AGATTGGA	-0.0483
AAGTGACA	0.0587
TAGGAAAA	-0.22
CATTCAGA	0.0364
GGTCGCGA	0.194
ACCGAGTG	0.13
GACCCACA	0.284
CGAGCTCG	0.307
CGTAATCA	0.273
CCACGAAC	0.101
ACTGGCCT	-0.135
ACTTCTGG	-0.04
ACTCACAA	0.286
CATAACGA	0.0162
AGTAGTCG	0.292
TGTACACA	0.0228
GTCACCCA	0.311
CATGGAGG	-0.101
GAATTAGA	-0.172
ACGACTCC	0.366
AGGACTCG	0.167
GCTACTCC	-0.145
AACCATGA	0.351
CCTGAGCC	0.115

Sequence	PBM E-score
CTCCATCC	-0.162
CAAATCAA	0.0775
GTAGGGTA	0.0298
ACAGTCAT	0.318
ATGCATGG	0.28
ATGCATCC	-0.152
AGCTGACG	-0.12
CTGGAGAC	0.0265
ATGATATG	0.315
ACAGCACG	0.118
GCAGCCGA	0.0559
CCCATTCG	0.00579
AGTACACA	0.284
AAGCTCCG	-0.173
AATTGGCT	-0.0912
CCCGCTAG	-0.249
CCTCATAC	-0.119
TCAGAACA	0.00034
GTCACAAA	-0.0213
CCAGACGC	-0.029
TCTAGAAA	-0.272
AGCTGCGG	-0.115
CCAGCGAG	0.181
AACAGGAT	-0.0425
CCAATACG	-0.209

Sequence	PBM E-score
GCCTAACA	0.026
GCCCCCCA	-0.244
CCTGACAC	0.188
CGAATCCC	0.00269
CAATTCTG	-0.077
CATTCACC	0.0887
CCTGTGGA	-0.166
ACGACTTG	-0.0454
ACGAAGCA	0.00046
CTTACCCA	0.104
GTTTGTGA	-0.0971
CATGAGTC	0.477
CGTCGCGA	0.181
AATGACGA	-0.0492
GAAGATAC	0.00993
CATCGATC	0.016
CTGATTGC	0.035
AGAGTCTG	-0.106
ACTCACCA	0.378
AGTATGAC	0.311
ATCACACG	0.102
TGATGGAA	0.0625
CAGGGTCG	0.025

— the supplement of paper PMC3334620
